The supplement of paper PMC3334620
The full ranking holds about 33,000 sequences; the median of “E-score (-0.5 to 0.5)” is about -0.054, and the highest 2% start at about 0.35. This is one part of a sample in which the highest values are shown more often than they occur.

target: T1, Stb5 (UniProt P38699); assay: PBM E-score (8-mer binding enrichment) (E-score (-0.5 to 0.5)); higher = stronger / more preferred TF binding; details: protein concentration: 200 nM; construct: GST-full length
T1 sequence: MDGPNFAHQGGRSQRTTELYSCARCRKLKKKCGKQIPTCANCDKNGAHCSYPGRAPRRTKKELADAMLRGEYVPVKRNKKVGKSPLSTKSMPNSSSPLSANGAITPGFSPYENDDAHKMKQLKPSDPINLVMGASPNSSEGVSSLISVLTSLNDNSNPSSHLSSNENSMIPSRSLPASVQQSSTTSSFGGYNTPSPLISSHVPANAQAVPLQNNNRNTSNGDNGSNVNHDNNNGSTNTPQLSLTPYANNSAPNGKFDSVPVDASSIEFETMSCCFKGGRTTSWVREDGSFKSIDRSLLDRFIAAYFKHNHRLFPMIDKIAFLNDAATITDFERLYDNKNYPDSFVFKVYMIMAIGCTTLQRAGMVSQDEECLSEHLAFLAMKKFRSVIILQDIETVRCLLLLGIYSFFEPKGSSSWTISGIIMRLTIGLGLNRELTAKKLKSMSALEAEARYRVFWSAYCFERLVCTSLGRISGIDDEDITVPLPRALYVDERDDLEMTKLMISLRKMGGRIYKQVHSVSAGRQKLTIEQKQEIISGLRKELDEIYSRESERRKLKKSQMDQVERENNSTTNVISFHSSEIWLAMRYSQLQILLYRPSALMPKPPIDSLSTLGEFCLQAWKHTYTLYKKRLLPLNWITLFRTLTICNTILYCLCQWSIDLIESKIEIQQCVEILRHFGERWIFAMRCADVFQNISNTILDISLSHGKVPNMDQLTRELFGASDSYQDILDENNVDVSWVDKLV
Description: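 Universal 'all 10-mer' protein binding microarrays (Agilent AMADID 015681) probed with GST-tagged S. cerevisiae TFs (full-length or DBD) made by in vitro transcription/translation (PURExpress), about 100-200 nM. Bound TF was detected with fluorescent anti-GST. Each ungapped 8-mer (which stands for itself and its reverse complement) is scored by the PBM enrichment score (E-score), a modified Wilcoxon-Mann-Whitney statistic from -0.5 to +0.5, computed with the Universal PBM Analysis Suite. Scale: above 0.35 generally sequence-specific binding.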

Row | Sequence | PBM E-score
1 | GCGGTGCA | 0.259
2 | ATTCAGCC | -0.129
3 | ACGCCATG | -0.293
4 | CATTCCCG | 0.203
5 | CCCCCGGG | 0.237
6 | CAAACCCG | 0.216
7 | AAAAAGAT | -0.291
8 | GAACAGCC | -0.134
9 | CTCCGGAC | 0.381
10 | AAAGACCG | 0.448
11 | GACACCTC | -0.0935
12 | ATCCCGAT | 0.238
13 | GATCCCGC | 0.232
14 | AAGGTGCT | -0.0966
15 | AGGAGTCA | -0.194
16 | AGAATTCG | -0.146
17 | ACCGGCAC | 0.373
18 | AGCGGCAG | 0.276
19 | CCACCGCG | 0.3
20 | ATCCGTTA | 0.197
21 | GAACCCGA | 0.0501
22 | CATTTTAG | 0.189
23 | GGGGCCGA | 0.158
24 | ATACCGAG | 0.224
25 | CCCTCCGG | 0.122

Row | Sequence | PBM E-score
26 | CAGAATCC | -0.0711
27 | GGTTGTAA | 0.0915
28 | ATCTCCCG | 0.124
29 | ATCTCTCC | 0.216
30 | AGCGGGGG | 0.277
31 | GGCCGGAC | 0.331
32 | CCCAACCA | -0.0714
33 | ATCGGACG | 0.305
34 | ACTCTGTG | -0.0679
35 | ACCGCCGG | 0.414
36 | AACGGTGT | 0.425
37 | AACACTAA | -0.111
38 | ATTAAGAA | 0.0289
39 | CCCCGGTC | 0.369
40 | AGGGGTTC | -0.15
41 | GCCGCGCC | 0.221
42 | CCTCCTAG | -0.267
43 | GACCGGAA | 0.21
44 | GTCGGATA | 0.371
45 | AGTGCTAA | -0.043
46 | AAGCCCCC | 0.00224
47 | ACTTGACC | -0.0754
48 | ACAAGTGT | -0.136
49 | AATACCGA | 0.415
50 | ATGGACTC | -0.103

Row | Sequence | PBM E-score
51 | TCTTTACA | -0.117
52 | CTCTCCGA | 0.00777
53 | TCCGCCGA | 0.346
54 | CAGCGGAC | 0.332
55 | CATCTCCG | 0.276
56 | AGAGTCCC | 0.0723
57 | AGTCGAAT | -0.199
58 | CTATACCC | 0.229
59 | AGACGGAC | 0.331
60 | AACAGTTG | -0.0985
61 | CACCGATC | 0.359
62 | AAACGCCG | 0.449
63 | CCCCGGGG | 0.393
64 | ACTCCATG | -0.0336
65 | AAATCGCG | -0.0128
66 | AGACCAGG | -0.149
67 | AAGCGGGG | 0.296
68 | CAGGCCCG | 0.109
69 | CCGTCTCC | 0.22
70 | AACCCCCT | -0.247
71 | CGGCGGCC | 0.242
72 | ACCGTGGC | 0.0612
73 | TACCCCCA | -0.114
74 | ACGTGCGA | -0.0649
75 | CCACCGGC | 0.322

Row | Sequence | PBM E-score
76 | ATGAAAGG | 0.0036
77 | CGCCCGCC | 0.258
78 | AAGGCCTT | -0.163
79 | CCAATATA | -0.07
80 | AGGTGTCC | -0.164
81 | AAAACCCC | 0.355
82 | CCTCGGTA | 0.223
83 | GAGAAAGC | 0.0247
84 | CTGGACTC | -0.169
85 | ACACCCGT | 0.162
86 | CATCGCTC | -0.00533
87 | AGCGACGG | 0.245
88 | GGGATCTA | 0.0662
89 | CGAGGTGC | -0.146
90 | CACCGCAC | 0.357
91 | AGACCCGG | 0.341
92 | AACCCGCT | 0.222
93 | CGGCGGCA | 0.411
94 | CGCACCGA | 0.272
95 | CAAGTACA | -0.12
96 | AGGTGTGA | 0.00067
97 | AACTCCGC | 0.438
98 | AATGGTGA | -0.231
99 | CGCGATCC | 0.0632
100 | GAAAACCC | 0.278

Row | Sequence | PBM E-score
101 | ATACCCCC | 0.351
102 | AGGCCCCA | -0.255
103 | GACCGAAC | 0.145
104 | CGCCGACG | 0.395
105 | ATGAGCTC | -0.262
106 | CACGGTGA | 0.282
107 | CGGGGCTA | 0.454
108 | CATCCATG | -0.205
109 | GACCGACA | 0.341
110 | AACTCCGA | 0.463
111 | GTCCGGAC | 0.348
112 | CGGATTTA | 0.452
113 | ACCCGGGG | 0.185
114 | AGCGGTAG | 0.204
115 | CTCTACCC | -0.316
116 | CGGCACCA | 0.394
117 | CACCGACA | 0.44
118 | CTAGTACC | 0.226
119 | GCAGACTA | -0.158
120 | CGGTAACC | 0.165
121 | CCATGACG | 0.0201
122 | ATGCGACC | 0.0704
123 | CCCACCGG | 0.303
124 | CTCGGCAC | 0.187
125 | GGAACCCC | 0.19

Row | Sequence | PBM E-score
126 | CGACCCGC | 0.198
127 | CAACATTA | -0.0568
128 | ACCGCAGT | 0.206
129 | CAACGAAC | 0.079
130 | TGTGTTAA | -0.145
131 | GACCACAC | -0.152
132 | GGTTGTCA | -0.0232
133 | CATCCCGA | 0.1
134 | AATACTCC | 0.173
135 | ACGGGGAT | 0.415
136 | AGTCCCGC | 0.358
137 | GGTGTTTA | 0.425
138 | ATGCCCAA | -0.116
139 | CACGGACA | 0.211
140 | ACCGACGG | 0.42
141 | ACCATCCA | -0.118
142 | AACCTCCC | -0.0946
143 | AGGGTGTC | -0.106
144 | AAACCGGT | 0.304
145 | CACACCAC | -0.199
146 | GTCCTCAA | -0.137
147 | AATGCCGG | 0.401
148 | ACATACCG | 0.28
149 | CACCGGAC | 0.413
150 | ACGGTGCC | 0.372

Row | Sequence | PBM E-score
151 | ACGGTGCT | 0.409
152 | CACCGTTA | 0.367
153 | ACCCTGCG | -0.165
154 | AAAGATCG | -0.0774
155 | CCCGCCGG | 0.39
156 | ATCTGGCC | 0.0703
157 | CGGCGGTC | 0.355
158 | ACACCGCA | 0.44
159 | CGGTGTCC | 0.369
160 | CTCAGAAC | -0.191
161 | GGGTTTCA | 0.19
162 | GCCTTCGA | -0.137
163 | GTTATCTA | -0.00767
164 | ATCGCCTC | -0.271
165 | GCACCGTA | 0.248
166 | CGCTGTTA | 0.445
167 | CGGCGGAG | 0.347
168 | AGCGGGCC | 0.23
169 | TACCGACA | 0.356
170 | CCGCTCCG | 0.361
171 | CACCGAAA | 0.305
172 | AGCCGCTG | 0.14
